Assay [1] is described as follows: A CellTox Green Cytotoxicity Assay to monitor cytotoxicity in HepG2 cells - 8 hour (AID 1224890). Note: nearly all actives have a fitted effect of over 45% in size. A digest of the protocol: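 HepG2 cells were seeded together with the CellTox Green dye at 600 cells/well, left 5 h at 37 C/5% CO2, then given compounds in DMSO. Fluorescence from dye bound to dead-cell DNA was read repeatedly over 40 h of treatment at 37 C.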
Assay [2] in a line: qHTS assay to identify small molecule antagonists of the estrogen receptor alpha (ER-alpha) signaling pathway using the BG1 cell line in the presence of 0.1 nM 17-beta-estradiol - cell viability counter screen (AID 1259241). Note: nearly all actives have a fitted effect of over 40% in size. The method, boiled down: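 CellTiter-Fluor read (30 min, 37C) on ER-alpha/ERE-luc VM7Luc4E2 cells; 22 hr compound treatment; agonist 0.1 nM E2 final; same-well multiplex.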
(In general: In qHTS, concentration-response curves come from the screen itself.)

The nature of assay [3]: qHTS assay to identify small molecule antagonists of the androgen receptor (AR) signaling pathway using the MDA cell line in the presence of 0.5 nM R1881 - cell viability counter screen (AID 1259242). Note: nearly all actives have a fitted effect of over 45% in size. The method, boiled down:
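MDA-kb2 cells (human breast carcinoma, stably carrying MMTV-luciferase reporter) were exposed to compounds with 0.5 nM R1881 (final) for 16 hr at 37C, 0% CO2; viability then read as live-cell protease fluorescence (CellTiter-Fluor, 30 min) in the same wells.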

Assay [4] deals with Androgen receptor (Homo sapiens) (UniProt P10275). Kind of assay: qHTS assay to identify small molecule antagonists of the androgen receptor (AR) signaling pathway using the MDA cell line in the presence of 0.5 nM R1881 (AID 1259243). Note: nearly all actives have a fitted effect of over 50% in size. Note: potency is the fitted concentration of half-maximal effect. The method, boiled down: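 MDA-kb2 human breast carcinoma cells carrying an MMTV-luciferase reporter (AR- and GR-responsive) were plated, rested 5 hr at 37C, dosed with compounds, then stimulated with 0.5 nM R1881 (final) for 16 hr; luminescence was read after ONE-Glo.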
Sequence of Androgen receptor (Homo sapiens) (P10275 whole entry, looked up): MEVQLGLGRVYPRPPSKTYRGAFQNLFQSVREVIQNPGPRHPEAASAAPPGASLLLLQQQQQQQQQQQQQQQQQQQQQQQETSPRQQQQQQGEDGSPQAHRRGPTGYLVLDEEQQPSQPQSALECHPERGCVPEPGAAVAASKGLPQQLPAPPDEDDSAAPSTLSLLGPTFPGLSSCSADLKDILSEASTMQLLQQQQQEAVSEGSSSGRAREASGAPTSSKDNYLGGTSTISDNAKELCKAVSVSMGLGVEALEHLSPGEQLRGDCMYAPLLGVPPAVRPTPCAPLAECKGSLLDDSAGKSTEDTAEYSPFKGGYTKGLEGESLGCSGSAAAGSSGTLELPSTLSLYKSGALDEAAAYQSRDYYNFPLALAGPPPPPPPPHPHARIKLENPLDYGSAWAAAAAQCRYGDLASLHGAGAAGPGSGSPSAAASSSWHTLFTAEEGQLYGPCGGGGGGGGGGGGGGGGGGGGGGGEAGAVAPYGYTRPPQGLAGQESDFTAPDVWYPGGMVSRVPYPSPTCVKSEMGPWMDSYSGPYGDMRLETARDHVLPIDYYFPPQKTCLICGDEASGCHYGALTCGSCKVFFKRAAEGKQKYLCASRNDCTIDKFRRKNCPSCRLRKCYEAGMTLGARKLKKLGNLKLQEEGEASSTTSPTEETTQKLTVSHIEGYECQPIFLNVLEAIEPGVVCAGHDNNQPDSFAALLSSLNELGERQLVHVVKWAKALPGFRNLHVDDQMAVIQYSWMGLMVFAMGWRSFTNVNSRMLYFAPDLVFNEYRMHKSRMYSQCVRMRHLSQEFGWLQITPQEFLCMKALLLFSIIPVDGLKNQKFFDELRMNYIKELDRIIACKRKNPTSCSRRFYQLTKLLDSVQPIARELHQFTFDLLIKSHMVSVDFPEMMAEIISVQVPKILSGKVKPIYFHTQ

The nature of assay [5]: qHTS assay to identify small molecule phospholipidosis (PLD) inducers (AID 1259344; active = well fitted curve in the direction sought with a large enough effect; an effect the other way counts as inactive or inconclusive). The method, boiled down: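 HepG2 cells on collagen I, attached 4 h at 37 C, were co-treated with compound and LipidTOX Red dye for 24 h at 37 C, then fixed with paraformaldehyde plus Hoechst 33342 and imaged by high-content microscopy for phospholipid accumulation.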
Assay [6] in a line: qHTS assay to identify small molecule HDAC inhibitors (AID 1259364). Note: top concentration of the series differs between compounds; nearly all actives have a fitted effect of over 45% in size. The method, boiled down: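 Wild-type HCT-116 cells were plated overnight, exposed to compounds for 2 h at 37 °C, then given HDAC-Glo class I/II luminogenic reagent for 30 min at room temperature before luminescence was read.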
The nature of assay [7]: qHTS assay to identify small molecule HDAC inhibitors - cell viability counter screen (AID 1259365). Note: series mostly up to about 92 µM; nearly all actives have a fitted effect of over 50% in size. The method, boiled down:
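To flag cytotoxic hits, 1,500 wild-type HCT-116 cells per well, plated the day before, receive test compounds for 2hr at 37 C before CellTiter-Glo reagent and a luminescence read.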

Assay [8] in a line: qHTS assay to identify small molecule agonists of the sonic hedgehog signaling (Shh) pathway - cell viability counter screen (AID 1259366). Note: nearly all actives have a fitted effect of over 50% in size. A digest of the protocol: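 Fluorescence from CellTiter-Fluor reports live cells in this counter screen. NIH/3T3-derived Gli1-Luc reporter cells receive test compounds for 24hr at 37C; reagent goes in at 23hr.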
A short description of assay [9]: qHTS assay to identify small molecule antagonists of the sonic hedgehog signaling (Shh) pathway - cell viability counter screen (AID 1259367). Note: nearly all actives have a fitted effect of over 55% in size. The method, boiled down:
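NIH/3T3-derived Gli1-Luc reporter cells (2,000 per well) rested 4 hr at 37 C, then received DMSO compounds plus conditioned medium. After 23 hr of treatment, CellTiter-Fluor was added for 1 hr at 37C and fluorescence read.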

In assay [10] the target is Estrogen receptor (Homo sapiens) (UniProt P03372). Kind of assay: qHTS assay to identify small molecule antagonists of the estrogen receptor alpha (ER-alpha) signaling pathway using the BG1 cell line in the presence of 0.1 nM 17-beta-estradiol (AID 1259244). Note: nearly all actives have a fitted effect of over 50% in size. The method, boiled down:
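VM7Luc4E2 cells (endogenous full-length ER-alpha, stable 4xERE-luciferase) were grown 5 days in phenol red-free medium with charcoal-stripped FBS, then exposed 22 h at 37C to compounds plus 0.1 nM (final) 17beta-estradiol; ONE-Glo luminescence read-out.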

The values below come from PubChem BioAssay (Tox21).

Structures are written as SMILES. Records with an inconclusive call do not appear. Active and inactive are the calls of the source. Unless noted, calls come from the whole dose curve; as a rule, active = well fitted curve in the direction sought with a large enough effect in the repeat runs; inconclusive = weak or mixed curves; inactive = no such curve, though single readings can be large; an effect the other way counts as inactive or inconclusive.

Sequence of Estrogen receptor (Homo sapiens) (P03372 whole entry, looked up): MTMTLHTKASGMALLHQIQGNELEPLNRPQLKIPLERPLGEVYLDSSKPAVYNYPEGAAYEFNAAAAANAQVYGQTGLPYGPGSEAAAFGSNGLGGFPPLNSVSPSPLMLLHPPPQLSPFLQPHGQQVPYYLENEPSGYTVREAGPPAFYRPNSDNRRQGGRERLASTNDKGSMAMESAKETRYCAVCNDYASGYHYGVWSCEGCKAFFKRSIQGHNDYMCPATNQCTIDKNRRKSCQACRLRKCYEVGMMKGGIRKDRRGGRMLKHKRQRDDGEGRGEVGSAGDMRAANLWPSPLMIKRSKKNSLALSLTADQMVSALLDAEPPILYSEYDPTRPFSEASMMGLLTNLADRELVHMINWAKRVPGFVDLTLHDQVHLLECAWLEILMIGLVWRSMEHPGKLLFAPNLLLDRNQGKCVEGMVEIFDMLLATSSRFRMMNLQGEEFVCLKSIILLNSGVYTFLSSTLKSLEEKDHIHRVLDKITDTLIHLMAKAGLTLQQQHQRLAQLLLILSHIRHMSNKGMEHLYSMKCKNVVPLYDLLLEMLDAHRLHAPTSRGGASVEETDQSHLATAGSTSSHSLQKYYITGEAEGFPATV

In the case of `OCc1ccccc1`, the call in assay [1], in assay [5] and in assay [7] was inactive. Besides, the Potency result in assay [2], in assay [3], in [4], in [6], in [8] and in assay [9] was “inactive” each time.

Consider `CNC(=S)N(C)C`, for which the result in [1] and in assay [7] was inactive. Also, the Potency entry in assay [2], in assay [3], in assay [10], in [6], in assay [8] and in assay [9] was “inactive” throughout.

For the compound `CCNc1ccccc1`, the call in assay [1] and in assay [7] was inactive. In addition, the Potency entry in assay [2], in assay [3], in assay [4], in [8] and in assay [9] was “inactive” each time.

As to `CC(C)CC(=O)CC(C)CC(C)C` (stereo unspecified), the call in assay [1] and in assay [7] was inactive. Also, the Potency result in [2], in assay [3], in [4], in [8] and in assay [9] was “inactive” each time.

Turning to `CCCCCCCCCCCC(=O)OC`, the compound was classed as inactive in assay [1] and in assay [7]. In addition, the Potency result in [2], in assay [3], in assay [10], in [6], in [8] and in [9] was “inactive” in each case.

Take `OC1C(O)C(O)C(O)C(O)C1O` (stereo unspecified): the compound was called inactive in assay [1], in assay [5] and in assay [7]. Besides, the Potency entry in assay [2], in [3], in [10], in [6], in assay [8] and in assay [9] was “inactive” each time.

In the case of `Brc1ccc(Br)c(Br)c1`, the call in assay [1] and in [7] was inactive. Also, the Potency result in [2], in [3], in assay [10], in assay [6], in assay [8] and in assay [9] was “inactive” each time.

For the compound `CC(C)(Oc1ccc(CCNC(=O)c2ccc(Cl)cc2)cc1)C(=O)O`, the result in assay [1], in assay [5] and in [7] was inactive. Further, the Potency result in [2], in [3], in assay [8] and in assay [9] was “inactive” each time.

As to `CN(C)CCOC(=O)COc1ccc(Cl)cc1`, the outcome in assay [1], in [5] and in assay [7] was inactive. The Potency entry in assay [2], in assay [3], in assay [8] and in [9] was “inactive” throughout.

As for `CCCCCCCCCCCCCCCCO`, the outcome in [1], in assay [5] and in [7] was inactive. Also, the Potency result in assay [2], in assay [3], in assay [8] and in assay [9] was “inactive” each time.

Regarding `OCc1cccc(Oc2ccccc2)c1`, the compound was classed as inactive in assay [1] and in [7]. The Potency result in assay [2], in assay [3], in assay [6], in assay [8] and in assay [9] was “inactive” throughout. Further, the Potency in assay [4] is 31.1 µM (active).

As for `NCCN1CCNCC1`, the call in assay [1] and in assay [7] was inactive. In addition, the Potency entry in [2], in assay [3], in assay [10], in assay [6], in [8] and in assay [9] was “inactive” each time.

On to `COc1ccc([N+](=O)[O-])cc1N`, for which the compound was called inactive in [1] and in [7]. Besides, the Potency entry in assay [2], in [3], in assay [10], in assay [6], in [8] and in assay [9] was “inactive” in each case.

As for `CC1(C)NC(=O)NC1=O`, the compound was classed as inactive in [1] and in [7]. Also, the Potency result in assay [2], in [3], in [10], in assay [8] and in assay [9] was “inactive” in each case.

As to `C[C@]12CCC(=O)C=C1CC[C@@H]1[C@@H]2[C@@H](O)C[C@@]2(C)[C@H]1CC[C@]2(O)C(=O)CO`, the compound was classed as inactive in assay [1], in assay [5] and in assay [7]. For the same compound, the Potency entry in [2], in [3], in [4], in assay [6], in [8] and in assay [9] was “inactive” each time.

With `CC(CCl)OP(=O)(OC(C)CCl)OC(C)CCl` (stereo unspecified), the outcome in assay [1] and in assay [7] was inactive. Besides, the Potency entry in [2], in assay [3], in assay [10], in assay [8] and in [9] was “inactive” in each case.

As to `CN(C)c1ccc(O)c2c1C[C@H]1C[C@H]3[C@H](N(C)C)C(=O)C(C(N)=O)=C(O)[C@@]3(O)C(=O)C1=C2O`, the compound was classed as inactive in assay [1], in assay [5] and in [7]. For the same compound, the Potency result in assay [2], in assay [3], in assay [6], in assay [8] and in assay [9] was “inactive” each time.

Turning to `C=CCCCCCCCCC(=O)O`, the result in assay [1], in assay [5] and in assay [7] was inactive. For the same compound, the Potency entry in assay [2], in [3], in assay [6], in [8] and in [9] was “inactive” in each case.

For the compound `COc1ccccc1OCC(O)CO` (stereo unspecified), the compound was called inactive in assay [1], in assay [5] and in assay [7]. The Potency result in [2], in assay [3], in assay [4], in assay [6], in [8] and in assay [9] was “inactive” in each case.

On to `CC(CCO)CC(C)(C)C` (stereo unspecified), for which the result in assay [1] and in [7] was inactive. The Potency entry in assay [2], in assay [3], in assay [4], in assay [8] and in [9] was “inactive” each time.

In the case of `CCCCCC(=O)O`, the call in assay [1] and in assay [7] was inactive. The Potency result in assay [2], in assay [3], in assay [4], in assay [10], in assay [8] and in assay [9] was “inactive” each time.

Take `CC1(C)S[C@@H]2[C@H](NC(=O)COc3ccccc3)C(=O)N2[C@H]1C(=O)O`: the compound was called inactive in assay [1] and in [7]. Moreover, the Potency entry in assay [2], in [3], in [10], in assay [8] and in assay [9] was “inactive” each time.

On to `COc1ccc(C)cc1N`, for which the call in assay [1] and in assay [7] was inactive. Besides, the Potency result in [2], in [3], in assay [4], in assay [10], in assay [6] and in [8] was “inactive” each time. In assay [9], the Potency entry is “inactive”.

Take `N[C@H](Cc1c[nH]c2ccccc12)C(=O)O`: the compound was called inactive in [1], in [5] and in assay [7]. For the same compound, the Potency result in [2], in assay [3], in [6], in [8] and in [9] was “inactive” throughout.

With `CCCCC(C=O)CC` (stereo unspecified), the outcome in assay [1] and in [7] was inactive. The Potency entry in [2], in assay [3], in [10], in [6], in assay [8] and in assay [9] was “inactive” each time.
